# PubChem BioAssay
# A number with no mark means an inactive call. No rule for the calls is given here. Starred links: 1 amine or outer side, 2 acyl side, 3 side chain; linkers in the order of their positions; H or OH if unused. Positions of bridges follow the written chain, without caps; N, C: chain ends. Non-standard residues stand in square brackets, D forms with d. Residues, ends and D or L forms follow the SMILES beside them. ξ: configuration not given here. *: point of attachment. ΔAla(E,3-NHCONH2) = NC(=O)N/C=C(/N)C(=O)O; X1 = NC1=NCCC(C(N[*:1])C(=O)[*:2])N1; ξβ3hOrn = NCCCC(N)CC(=O)*; Dap = NC[CH](N)C(=O)O
# System: Aerobactin synthetase IucA (Klebsiella pneumoniae hvKP1)
# Assay: Biochemical IucA enzyme inhibition primary screen of the Spectrum library (AID 1346200);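 also: 100% = wells without compound and 0% = wells lacking enzyme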
# Settings: malachite green pyrophosphate, A620, at 8 µM, stronger effect = lower value
row,SMILES,activity remaining
1,CC1=C(C(=O)O)N2C(=O)[C@@H](NC(=O)C(N)c3ccc(O)cc3)[C@H]2SC1 (stereo not given in full),103%
2,COc1ccc(-c2coc3cc(OC)cc(OC)c3c2=O)cc1,103%
3,"NCCCC(N)CC(=O)NCC1NC(=O)C(CO)NC(=O)C(N)CNC(=O)C(C2CCN=C(N)N2)NC(=O)/C(=C\NC(N)=O)NC1=O (stereo not drawn) (H-[Dap]S[Dap](ξβ3hOrn)[ΔAla(E,3-NHCONH2)][X1]; lactam 1-C; configuration not given here)",101%
4,NC(Cc1cc(I)c(Oc2ccc(O)c(I)c2)c(I)c1)C(=O)O (stereo not given),97.1%
5,CNc1ccccc1C(=O)N1CCc2c([nH]c3ccccc23)C1=O,106%
6,C[C@]12CCC3c4ccc(OS(=O)(=O)O)cc4CCC3C1CCC2=O (stereo not given in full),122%
7,CC(=O)[C@@]1(O)CCC2C3C[C@H](C)C4=CC(=O)C=CC4(C)[C@@]3(F)[C@@H](O)C[C@@]21C (stereo not given in full),114%
8,O=c1[nH]cnc2c1ncn2C1O[C@H](CO)[C@@H](O)[C@H]1O (stereo not given in full),112%
9,CN1CCC(=C2c3ccccc3Sc3ccccc32)CC1,119%
10,O=c1cc(-c2ccccc2O)oc2cc(O)ccc12,100%
11,S=c1ccss1,84.5%
12,CC(=O)Oc1cccc(O)c1,114%
13,NS(=O)(=O)c1cc2c(cc1Cl)NC(C(Cl)Cl)NS2(=O)=O (stereo not given),108%
14,C[C@H]1C(=O)CCC2[C@]3(C)CC[C@@]4(C)C5CC(C)(C)CC[C@]5(C)CC[C@]4(C)C3CC[C@@]21C (stereo not given in full),105%
15,CC(C)(O)[C@@H]1CC[C@](C)([C@H]2[C@@H](O)C[C@@]3(C)C4C[C@H](O[C@@H]5O[C@H](CO)[C@@H](O)[C@H](O)[C@H]5O)C5C(C)(C)[C@@H](O[C@@H]6OC[C@@H](O)[C@H](O)[C@H]6O)CC[C@@]56C[C@@]46CC[C@]23C)O1 (stereo not given in full),93%
16,CC(=O)Oc1ccc2c(c1)CCC1C2CC[C@]2(C)C(=O)CCC12 (stereo not given in full),99.1%
17,CC(=O)O[C@]1(C)CC[C@@]23CC1C(C)(C)[C@@H]2CC[C@H]3C,102%
18,O=c1c(O)cccc2c([C@H]3Oc4cc(O)cc(O)c4C[C@@H]3O)cc(O)c(O)c12,99.4%
19,CCc1ccc(CCOc2ccc(CC3SC(=O)NC3=O)cc2)nc1 (stereo not given),120%
20,CC(C)NCC(O)c1ccc(O)c(O)c1 (stereo not given),82.7%

row,SMILES,activity remaining
1,CC(=O)O[C@@H]1CC2C(C)(C)C(=O)[C@@H]3O[C@@H]3[C@]2(C)C2CC[C@]3(C)C(=CC(=O)O[C@H]3c3ccoc3)[C@@]21C (stereo not given in full),99.4%
2,CC1(C)CC2C1CC[C@]1(C)CCC3C(C(=O)O)CC(=O)O[C@@]32C1 (stereo not given in full),92.5%
3,CNCCc1ccccn1,114%
4,COc1ccc2ccc(=O)oc2c1,114%
5,CC1CCCC(C)N1NC(=O)c1ccc(Cl)c(S(N)(=O)=O)c1 (stereo not given),121%
6,Cc1cc(=O)n(-c2ccccc2)n1C,110%
7,Cc1ncc([N+](=O)[O-])n1CC(C)O (stereo not given),112%
8,O=C(Cn1ccnc1[N+](=O)[O-])NCCO,111%
9,Cc1c(C)c2c(c(C)c1O)CCC(C)(COc1ccc(CC3SC(=O)NC3=O)cc1)O2 (stereo not given),117%
10,Cc1cccc(C)c1NC(=O)C1CCCCN1C (stereo not given),123%
11,O=C(O)c1cc(O)c2c(c1)C(=O)c1cc(O)cc(O)c1C2=O,99.8%
12,COc1cc(OC)c(-c2c(OC)cc(OC)cc2OC)c(OC)c1,106%
13,CO[C@@H]1[C@@H](O[C@@H]2O[C@H](C)[C@@H](O[C@H]3C[C@@](C)(O)[C@H](O)[C@H](C)O3)[C@H](N(C)C)[C@H]2O)[C@@H](CC=O)C[C@@H](C)[C@@H](O[C@H]2CC[C@H](N(C)C)[C@@H](C)O2)/C=C/C=C/C[C@H](C)OC(=O)C[C@H]1O,96.2%
14,CO[C@H]1C[C@H](O[C@H]2[C@H](C)[C@@H](OC3O[C@H](C)C[C@H](N(C)C)[C@H]3OC(C)=O)[C@@H](C)C[C@]3(CO3)C(=O)[C@H](C)[C@@H](OC(C)=O)[C@@H](C)[C@@H](C)OC(=O)[C@@H]2C)O[C@@H](C)[C@@H]1OC(C)=O (stereo not given in full),116%
15,NC(=O)c1cc[n+](CC2=C(C(=O)O)N3C(=O)C(NC(=O)C(c4ccccc4)S(=O)(=O)[O-])C3SC2)cc1 (stereo not given),117%
16,CC(C)[C@@H]1CC[C@@H](C)CC1=O,120%
17,N[C@@H](Cc1cc(I)c(Oc2cc(I)c(O)c(I)c2)c(I)c1)C(=O)O,117%
18,O=C1C=CC2=C3c4cc(O)c(O)cc4C[C@@]3(O)COC2=C1,120%
19,O=C(O)[C@H]1/C(=C/CO)O[C@@H]2CC(=O)N21,112%
20,CN(C)CCOC(=O)C(c1ccccc1)C1(O)CCCC1 (stereo not given),115%
